tim23-1 inh: growth inhibitors of tim23-1 mutant yeast, primary screen, luminescence, uHTS | S. cerevisiae tim23-1 growth, BacTiter-Glo luminescence, 24 h | inhibition, % at 20 µM | 1.3% of 330,000 active;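 active means growth inhibition of the mutant yeast at or above 50%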;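 further: temperature-sensitive mutant grown at 25 °C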
PfHsp90 set2: growth inhibition of PfHsp90-expressing yeast, primary screen, antimalarial PfHsp90 inhibitor project, S. cerevisiae, BacTiter-Glo luminescence, single point, set 2; BacTiter-Glo ATP, 48 h; yeast lacking PDR1 and PDR3 efflux regulators; 0.32% of 310,000 active; inhibition, % at 9.4 µM;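 active means every replicate shows inhibition above about 80%, whatever the replicate mean, limit read from the data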
TIM10 inh: growth inhibitors of isogenic TIM10 control yeast, primary screen, counter-screen for tim10-1 yeast inhibitor project, luminescence, uHTS. S. cerevisiae TIM10 strain growth, BacTiter-Glo luminescence, 24 h. 1.4% of 330,000 active. AID 463195, 2010. inhibition, % at 10 µM;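 active means inhibition of 40% or more at the single tested concentration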;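 further: wild-type TIM10 isogenic control strain grown at permissive 25 °C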
V-ATPase pHluor: regulators of yeast V-ATPase proton pumping, primary screen, pHLuorin cytosolic pH fluorescence | AID 504577, 2011 | S. cerevisiae | 0.37% of 350,000 active | response, % at 10 µM; in the data active means response mostly above about 7.3%, no sharp cut-off; inactive means mostly below about 5.4%; further: actives read high
tim10-1 inh: growth inhibitors of tim10-1 mutant yeast, primary screen, luminescence, uHTS. S. cerevisiae tim10-1 ts strain growth, BacTiter-Glo, 24 h. inhibition, % at 20 µM. 2.2% of 330,000 active;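 active means inhibition of at least 40%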;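 further: mutant grown at 25 °C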
tim10-1 confirm: growth inhibitors of tim10-1 mutant yeast, confirmation, single concentration, luminescence, S. cerevisiae | shares compounds with tim10-1 inh | inhibition, % at 20 µM | S. cerevisiae tim10-1 ts strain growth, BacTiter-Glo, 24 h | AID 463213, 2010 | 56% of 7,400 active;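 active means inhibition of yeast growth at or above a set limit in either of two repeat tests at 20 µM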;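 further: tim10-1 mutant grown at permissive 25 °C to find synthetic lethal compounds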
Of the large screens only hits and unclear results are named; the others gave an inactive call (follow-up assays come after a bar, where shown); ! = not confirmed by another sample. Most compounds without a hit are left out; they make up all but 3.7% or so of the library.

CC1(c2ccccc2)NC(=O)N(CC(=O)Nc2ccccc2C(=O)NC2CC2)C1=O (configuration not stated)	none
CCOC(=O)c1c(C)nc2ccccc2c1-c1ccccc1	none
COC(=O)c1ccc2c(c1)c(-c1ccccc1)c(-c1ccccc1)n2C	none
Cc1cccc(/C=C2\Sc3ccc(C(=O)N4CCCCC4)cc3N(C)C2=O)c1	tim10-1 inh 45 | tim10-1 confirm inactive
CC(OC(=O)CCN1C(=O)C2CC=CCC2C1=O)C(=O)Nc1cccc(C#N)c1 (configuration not stated)	none
Cc1ccc(S(=O)(=O)NCCC(=O)N2CCC(C(N)=O)CC2)cc1C	none
O=C(O)c1cc(S(=O)(=O)NCCCN2CCCC2=O)ccc1Cl	none
CCCN1C(=O)/C(=N\OCC(=O)Nc2ccc(C(C)C)cc2)c2ccccc21	tim10-1 inh 48 | tim10-1 confirm 38
CCC(C)[C@H](NS(=O)(=O)c1ccc(C)cc1)C(=O)N1CCC(C(=O)N2CCC(C(=O)OC)CC2)CC1 (some centres not stated)	none
c1cncc(-c2ccc3ncnc(NCc4cccs4)c3c2)c1	none
NC1(C#Cc2ccc3c(=O)c4ccccc4sc3c2)CCCCC1	none
CCc1cccc(C)c1NC(=O)c1cc(-c2ccncc2)nc2ccccc12	tim10-1 inh 42 | tim10-1 confirm inactive
CCn1ccnc1CN1CCc2c([nH]c3ccccc23)C1C(C)(C)C (configuration not stated)	tim10-1 inh 46.7 | tim10-1 confirm inactive
COc1ccc(/C=C/C(=O)C2CC2)cc1Cn1nc(C)c([N+](=O)[O-])c1C	tim10-1 inh 47 | tim10-1 confirm 37
Oc1ccc(Oc2ncc(Cl)cc2Cl)cc1	tim10-1 inh 40 | tim10-1 confirm 34
CCOC(=O)C1CCCN(C(=O)Cn2sc3nc(C)cc(C)c3c2=O)C1 (configuration not stated)	tim10-1 inh 41 | tim10-1 confirm inactive
COc1ccc(NC(=O)CSc2ncccc2C(=O)OC(C)C)cc1OC	none (no result: PfHsp90 set2)
CCOc1cc(-c2nnc(NC(=O)C3=COCCO3)o2)cc(OCC)c1OCC	none (no result: PfHsp90 set2)
Cc1cc(C(=O)N2CCc3ccccc3C2)on1	none
O=C(c1cc2nc(-c3ccc(Cl)cc3)cc(C(F)(F)F)n2n1)N1CCOCC1	none
COc1ccccc1N(C)S(=O)(=O)c1ccc(C(=O)Nc2ccc(N3CCOCC3)cc2)cc1	tim10-1 inh 47 | tim10-1 confirm 33
CCN(CC)c1ccc(S(=O)(=O)N2CCOCC2)cc1NC(=O)COC(=O)/C=C/c1ccc(C)o1	none
COc1ccccc1C(=O)O/N=C(/c1ccncc1)c1ccc([N+](=O)[O-])cc1	tim10-1 inh 47.1 | tim10-1 confirm inactive
Nc1nnnn1/N=C/C=C/c1ccccc1	none
CO/N=C/CC(=O)c1cnc(-c2ccc(Cl)cc2)s1	tim10-1 inh 40.9 | tim10-1 confirm inactive
CCOC(=O)N1CCN(S(=O)(=O)c2ccc(C(=O)N(CCCN(C)C)c3nc4ccc(CC)cc4s3)cc2)CC1	tim10-1 inh 43 (no result: V-ATPase pHluor) | tim10-1 confirm inactive
COc1ccc(OC)c(NC(=O)CSc2ncccc2C(=O)O)c1	none
COc1cc(C=C(c2nc3ccccc3s2)c2nc3ccccc3s2)ccc1O	tim10-1 inh 51 | tim10-1 confirm 39
CCOC(=O)c1ccc(NC(=O)c2sc3nc4n(c(=O)c3c2C)CCC4)cc1	tim10-1 inh 47.9 | tim10-1 confirm inactive
CN(C)c1ccc(/C=N/NC(=O)C(=O)/C=C2\NC3(CCCC3)Cc3ccccc32)cc1	tim10-1 inh 42 | tim10-1 confirm inactive
CCOC(=O)c1ccc(NC(=S)N2CCCC(C)C2)cc1 (configuration not stated)	none
O=C(NCCCOC(=O)c1ccccc1)c1ccccc1	none (no result: tim23-1 inh, TIM10 inh, tim10-1 inh)
O=C(N/N=C(\CC(=O)c1cccs1)C(F)(F)F)c1ccncc1	none
CC1CCN(S(=O)(=O)c2cccc(C(=O)Nc3nccs3)c2)CC1	tim10-1 inh 48 | tim10-1 confirm 35
N/C(=N\OC(=O)c1cccc2ccccc12)c1ccncc1	tim10-1 inh 48.9 | tim10-1 confirm 39.5
C=C1CCC[C@]2(C)C[C@H]3OC(=O)C(CN4CCOCC4)[C@H]3C[C@@H]12 (some centres not stated)	tim10-1 inh 51 | tim10-1 confirm 46
COc1cc(Cl)c(C)cc1NC(=S)NN	tim10-1 inh 41 | tim10-1 confirm inactive
CC(C)COC(=O)n1c(=O)oc2cc(S(=O)(=O)N3CCCCC3)ccc21	tim10-1 inh 41 (no result: PfHsp90 set2) | tim10-1 confirm 38
C=CCOCCN1C(=O)C2C(c3ccccc3)C=CC(c3ccccc3)C2C1=O (configuration not stated)	tim10-1 inh 41.2 | tim10-1 confirm inactive
O=C1CCC([N+](=O)[O-])C(c2ccccc2F)N1 (configuration not stated)	none
COc1ccc(C(=O)C(C)N(C(=O)c2ccc(Cl)cc2Cl)N2C(=O)C3C4C=CC(C4)C3C2=O)cc1 (configuration not stated)	tim10-1 inh 47 | tim10-1 confirm inactive
CCCC(=O)NC(=S)Nc1ccc(Cl)cn1	tim10-1 inh 45.1 | tim10-1 confirm 31.9
COc1ccc(C2=Nn3c(nnc3-c3ccccc3OC)SC2)cc1OC1CCOC1 (configuration not stated)	none
CC(C)(C)C(=O)N1CCN(c2nc3ccccc3s2)CC1	tim10-1 inh 47 | tim10-1 confirm inactive
COc1ccc(C(CC(=O)NCC(OC)OC)NS(=O)(=O)c2ccc(Cl)cc2)cc1 (configuration not stated)	none
Cc1ccc2sc(N(CCCN(C)C)C(=O)c3ccc(S(=O)(=O)N4CCc5ccccc5C4)cc3)nc2c1C	tim10-1 inh 40 | tim10-1 confirm inactive
Nc1cc(-c2cccc(Br)c2)nn1Cc1ccccc1	tim10-1 inh 46 | tim10-1 confirm inactive
C=CCSc1nnc(NC(=O)C2CC(=O)N(c3ccc4c(c3)OCCO4)C2)s1 (configuration not stated)	none
Cc1sc2ccccc2c1CNC[C@H]1O[C@@H](n2cnc(C(N)=O)n2)[C@H](O)[C@@H]1O	none (no result: tim23-1 inh, TIM10 inh, tim10-1 inh)
c1ccc(CN2CCN(C(c3ccccc3)c3ccccc3)CC2)cc1	none
N#CCC(=O)N/N=C/c1cc(Br)ccc1OCc1cccc2ccccc12	none
COc1cnc(-c2ccccn2)nc1Sc1ccccc1	tim10-1 inh 41 | tim10-1 confirm 43
COc1ccc(S(=O)(=O)N2CCC(C(=O)N[C@@H](C)C(=O)NCc3ccncc3)CC2)cc1	none

Screening data from PubChem.
